Measured values reported in PubChem BioAssay (NCATS).
Results filed as inconclusive are left out. Values without a mark were called inactive. Activity calls are given as the source filed them. Calls come from the whole dose curve; as a rule, active = well fitted curve in the direction sought with a large enough effect; inconclusive = small, poorly fitted or top-dose-only effect, or another doubt; inactive = no such curve, though single readings can be large; an effect the other way counts as inactive or inconclusive.

Assays:
[1] = Viability qHTS for spleen associated tyrosine kinase inhibitor (SYKi) drug resistant MV4-11 cells (AID 1963824); note: nearly all actives have a fitted effect of over 35% in size
Summary of the method: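 SYK inhibitor-resistant MV4-11 AML cells, 500 per well, added to predispensed compounds and incubated 72 hr at 37 C, 5% CO2. Viability measured by CellTiter-Glo luminescence after 10 min at room temperature.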

[2] = Cellular viability qHTS for adrenocortical cancer (ACC) cell line SW-13 (AID 1963989); settings: SW-13 ACC cells viability, CellTiter-Glo, 48 h; activity (max response): stronger effect = lower value; note: nearly all actives have a fitted effect of over 65% in size;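 for activity (max response): cells grown in serum-free medium with ITS supplement; % is set by controls: 0 for no effect and ±100 for the full control effect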
Summary of the method: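 Luminescent ATP read-out (CellTiter-Glo, 20 min at room temperature) measured metabolically competent SW-13 cells after 48 h compound treatment. Final concentrations spanned up to 46 uM; bortezomib served as positive control.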

[3] = Cellular viability qHTS for adrenocortical cancer (ACC) cell line NCI-H295R (AID 1963990); note: nearly all actives have a fitted effect of over 60% in size
Summary of the method: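 IC50 and maximal efficacy derive from four-parameter logistic modelling of titration curves, with reads scaled between DMSO-only wells (0%) and doxorubicin hydrochloride (100% inhibition). Compounds spanned up to 46 uM over 48 h.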
Potency is the fitted concentration of half-maximal effect.

SMILES: CCCCCCCCCC(=O)O[C@H]1CC[C@H]2[C@@H]3CCC4=CC(=O)CC[C@@H]4[C@H]3CC[C@]12C
- Potency [1]: inactive
- activity (max response) [2]: 6.32%

SMILES: CC[C@@H](CO)NC(=O)[C@@H]1C=C2c3cccc4c3c(cn4C)C[C@H]2N(C)C1
- Potency [1]: 9.44 µM (active)
- activity (max response) [2]: -2.39%
- Potency [3]: inactive

SMILES: CN(C)CCc1c[nH]c2cccc(OP(=O)(O)O)c12
- Potency [1]: inactive
- activity (max response) [2]: -5.41%
- Potency [3]: inactive

SMILES: C[CH2][Hg][S]c1ccccc1C(=O)O
- Potency [1]: inactive
- Potency [2]: 2.59 µM (active)
- Potency [3]: 1.64 µM (active)

SMILES: COP(=S)(OC)Oc1ccc(S(=O)(=O)N(C)C)cc1
- Potency [1]: inactive
- activity (max response) [2]: -2.83%

SMILES: Cc1ccc(-c2nc3ccc(C)cn3c2CC(=O)N(C)C)cc1
- Potency [1]: inactive
- activity (max response) [2]: -1.33%
- Potency [3]: inactive

SMILES: c1ccc2c(c1)Nc1ccccc1S2
- Potency [1]: inactive
- activity (max response) [2]: -23.4%

SMILES: COc1cc(CC(C)N)cc2c1OCO2 (stereo not given)
- Potency [1]: inactive
- activity (max response) [2]: -21.8%
- Potency [3]: inactive

SMILES: COC(=O)[C@@]12OC[C@]34[C@H]([C@@H](O)[C@@H]1O)[C@@]1(C)CC(=O)C(O)=C(C)[C@@H]1C[C@H]3OC(=O)[C@H](OC(=O)/C=C(\C)C(C)C)[C@@H]24
- Potency [1]: 0.0132 µM (active)
- Potency [2]: 6.31 µM (active)
- Potency [3]: 12.6 µM (active)

SMILES: CC1=C2C[C@H]3[C@@H](CC=C4C[C@@H](O)CC[C@@]43C)[C@@H]2CC[C@]12O[C@@H]1C[C@H](C)CN[C@H]1[C@H]2C
- Potency [1]: 14.8 µM (active)
- activity (max response) [2]: -8.25%
- Potency [3]: inactive

SMILES: CCC(CC)(CNC(=O)CCCO)c1cccc(OC)c1
- Potency [1]: inactive
- activity (max response) [2]: 8.71%
- Potency [3]: inactive
